Results taken from PubChem BioAssay AID504915 (The Scripps Research Institute Molecular Screening Center, 2011).
This is one part of the list. A number with no mark means an inactive call. Rule as the data show it: active = activation above about 17%; inactive = the rest.

Molecular target: 5-hydroxytryptamine receptor 5A (Homo sapiens) (UniProt P47898)
Assay: activation of human 5-HT5A receptor – cell-based, luminescence, confirmation (AID 504915);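 also: 0% = cells with vehicle only and 100% = full reference agonist response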
Conditions: HTR5A agonist cell assay, at 9.3 µM, active compounds read high

Sequence of 5-hydroxytryptamine receptor 5A (Homo sapiens) (P47898 whole entry, looked up): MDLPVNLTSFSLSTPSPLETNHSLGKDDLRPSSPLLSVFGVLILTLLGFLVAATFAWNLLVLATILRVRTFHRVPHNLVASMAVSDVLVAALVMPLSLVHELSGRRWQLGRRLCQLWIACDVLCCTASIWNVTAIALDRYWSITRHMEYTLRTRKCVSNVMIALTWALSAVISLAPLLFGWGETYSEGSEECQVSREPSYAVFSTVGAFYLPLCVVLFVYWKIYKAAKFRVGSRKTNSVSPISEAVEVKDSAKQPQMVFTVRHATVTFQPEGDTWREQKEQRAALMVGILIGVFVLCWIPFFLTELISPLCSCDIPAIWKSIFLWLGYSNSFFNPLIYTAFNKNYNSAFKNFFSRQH

SMILES: CCCCCCCCCCCCn1ccc(=N)cc1
- activation: 0.13%
